Measured values from PubChem BioAssay AID720540 (National Center for Advancing Translational Sciences (NCATS), 2013).
Among all 1,300 compounds or so, about 460 (35%) were called active. Roughly 39% stayed inconclusive and do not appear here. The call rests on the fitted dose curve; in most records, active means well fitted inhibition curve with a large enough effect; inconclusive means small, poorly fitted or top-dose-only effect; inactive means flat fitted curve, though single readings scatter. The list shows a part of the results.

Each molecule was assayed against Protein phosphatase EYA2 (Homo sapiens) (UniProt O00167) (assay: qHTS for Inhibitors of the Phosphatase Activity of Eya2: Confirmatory Assay for Cherry-picked Compounds). Conditions: purified EYA2 phosphatase activity, qHTS confirmation; series mostly up to 46.1 µM.
Chain of Protein phosphatase EYA2 (Homo sapiens) (O00167 whole entry, looked up, the tested form may be a part): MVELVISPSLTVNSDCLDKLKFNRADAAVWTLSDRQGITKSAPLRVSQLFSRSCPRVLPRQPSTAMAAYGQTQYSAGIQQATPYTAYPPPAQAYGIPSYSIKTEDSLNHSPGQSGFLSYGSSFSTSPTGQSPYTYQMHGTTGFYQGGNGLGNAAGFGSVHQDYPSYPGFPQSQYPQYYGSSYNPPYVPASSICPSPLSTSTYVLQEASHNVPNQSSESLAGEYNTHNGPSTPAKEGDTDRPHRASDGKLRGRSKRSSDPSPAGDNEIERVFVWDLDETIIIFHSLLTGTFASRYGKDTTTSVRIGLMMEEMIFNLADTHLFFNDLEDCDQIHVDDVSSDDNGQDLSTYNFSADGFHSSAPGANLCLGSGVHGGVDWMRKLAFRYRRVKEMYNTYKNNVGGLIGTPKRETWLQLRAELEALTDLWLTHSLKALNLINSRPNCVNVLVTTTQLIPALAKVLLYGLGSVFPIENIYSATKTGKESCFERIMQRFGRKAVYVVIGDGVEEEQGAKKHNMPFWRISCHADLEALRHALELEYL
Text: The Eya protein family is an essential co-activator of the Six1 transcription factor. Six1 is a developmental gene that is abnormally re-expressed in a large percentage of breast cancers. This over-expression plays a causal role in the initiation and metastatic development of breast cancers. The Eya family of protein is also found to contain a unique HAD phosphatase domain with protein tyrosine phosphatase activity which can potentially play a role in Six1-mediated breast tumorigenesis. Recently, Eya2 is found to dephosphorylate the histone variant H2AX and direct cells towards DNA repair instead of apoptosis in the event of DNA damage.
A 1536 well format, fluorescence based qHTS assay was developed and used to target the phosphatase activity of Eya2 (AID 488837). Inhibitors found against Eya2 could serve as potential therapeutic tools to inhibit Six1-mediated breast tumorigenesis and to increase the efficiency of radiation and certain chemo therapy. This assay assessed the activity of the primary screen cherry-picked compounds against Eya2. Inhibition is the desired outcome for this assay.
NIH Chemical Genomics Center [NCGC]
NIH Molecular Libraries Probe Centers Network [MLPCN]
Assay Submitter (PI): Rui Zhao, University of Colorado Denver
Eya2 enzyme and 3-O-methyl-fluorescein phosphate (OMFP) substrate working solutions were reconstituted in the buffer reagent consist of 50 mM HEPES pH 7.5, 50 mM NaCl, […], 0.05% BSA and 1 mM DTT. One and a half microliter of 0.2 uM Eya2 working solution was dispensed in a 1536 well Greiner plate (black, medium bind). Twenty-three nanoliter of test compounds and control compound EGTA was transferred to the assay plate using the Kalypsys robotic system equipped with a 1536 pin head. The plate was incubated at room temperature for 10 minutes. One and a half microliter of the 50 uM the OMFP substrate was then dispensed to the assay plate and incubated at room temperature for additional 10 min. The fluorescence signal was read using the PerkinElmer ViewLux plate reader using a 485 nm excitation and 525 nm emission filters. The data was normalized to the positive control for maximum inhibition and DMSO treated wells as negative control.
Further: nearly all actives have a fitted effect of over 65% in size.
Potency means the concentration at half of the fitted maximal effect.

Potency, inactive:
CS(=O)(=O)c1ccc2nc(NC(=O)c3ccccc3Cl)sc2c1
CC1=CC(C)(C)Nc2ccc(OC(=O)CN3C(=O)c4ccccc4C3=O)cc21
COc1cc(NC(=O)c2cccs2)c(OC)cc1NC(=O)Nc1ccc(F)cc1
Cc1ccccc1-c1cnc(C(O)c2c(C)cccc2C)[nH]1 (stereo not drawn)
C[C@@H](NC(=O)c1nc[nH]c1C(=O)N[C@@H](Cc1ccccc1)C(=O)OC(C)(C)C)c1ccccc1
Cc1cc(NC(=O)c2cccc(N3C(=O)CCC3=O)c2)no1
COc1ccccc1Nc1nc(-c2ccc3c(c2)NC(=O)CO3)cs1
Cc1cc(NC(=O)c2cccs2)cc(-c2nc3ncccc3o2)c1O
COc1ccc(-c2cn(Cc3ccc4c(c3)C(=O)c3ccccc3C4=O)nn2)cc1
CCC(=O)Nc1ccc(-c2nnc(SCc3ccccc3)n2C)cc1
O=C(COC(=O)c1cc(=O)[nH]c2ccccc12)Nc1cccc(S(=O)(=O)N2CCOCC2)c1
O=S(=O)(c1ccccc1)[C@@]1(c2ccccc2)C[C@@H]2ON=C(c3cccc(-c4ccccc4)c3)[C@@H]2C1
Cc1cc(C)c2nc(SCC(=O)N(C)C3CCS(=O)(=O)C3)cc(C)c2c1 (stereo not drawn)
CCOC(=O)c1ccc(NC(=S)N2CCN(CCN=CC3=C(O)CC(c4ccccc4)CC3=O)CC2)cc1 (stereo not drawn)
C[C@@]12CCC=C[C@H]1[C@H](c1ccc3ccccc3c1/C=C/c1ccccc1)N(Cc1ccccc1)C2=O
COc1ccc(NC(=O)c2cc(-c3ccco3)nc3ccccc23)cn1
CC(C)CCNC(=O)c1onc(CSc2ccncc2)c1C(=O)NCCC(C)C
Cn1cc(SCC(=O)Nc2ccc3c(c2)OCCO3)c2ccccc21
CC(C)(C)NC(=O)c1cccc(NC(=O)c2ccc(NC(=O)c3ccco3)cc2)c1
Cc1ccc(-c2csc(N3CCN(CCCn4c(C(F)(F)F)nc5ccccc54)CC3)n2)cc1
Cn1c(-c2cc(Cl)ccc2O)nc2c1c(=O)[nH]c(=O)n2Cc1ccccc1
O=C(O)c1c(C(=O)N2N=C3/C(=C/c4ccccc4)CCCC3C2c2ccccc2)cccc1[N+](=O)[O-] (stereo not drawn)
CCOc1ccc(Br)cc1S(=O)(=O)NC1CC(C)(C)NC(C)(C)C1
CCN1CCN(c2ncnc3scc(-c4ccc(C)cc4)c23)CC1
O=C(NC1CCCCC1)N1CCN(C2CCCCC2)CC1
COc1ccccc1-n1c(SCC(=O)Nc2cc(C)on2)nc2c(c1=O)SCC2
Oc1[nH]c2ccccc2c1N=Nc1nc2ccccc2s1
O=C(CNC(=O)c1[nH]cnc1C(=O)N[C@@H](Cc1ccccc1)C(=O)OCc1ccccc1)OCc1ccccc1
Cc1ccc(SCc2nc(N)nc(Nc3ccccc3C)n2)cc1C
Cc1cccc(NC(=S)N(CCN2CCOCC2)Cc2cc3cc4c(cc3[nH]c2=O)OCCO4)c1
CCC(C)C(CO)NC(=O)/C=C/[C@H]1O[C@@H](n2cnc3c(NC(=O)c4ccccc4)ncnc32)[C@H](O)[C@@H]1O (stereo partly drawn)
O=C1NC(=O)/C(=C\c2ccccc2OCc2cccc([N+](=O)[O-])c2)N1
CCOC(=O)c1ccc(NC(=O)c2nc[nH]c2C(=O)N[C@@H](Cc2ccccc2)C(=O)OC(C)(C)C)cc1
COc1ccc(F)cc1-c1cc(NC=O)c2ncc(-c3cccc(C(F)(F)F)c3)n2c1
CN(C)C(C)(C)C#CC(O)(c1ccccc1)c1ccccc1
CCCC(=O)Nc1ccc(NC(=S)NC(=O)c2cccs2)cc1
COc1ccc(Nc2nc(N)nc(CSC(=S)N3CCCCC3)n2)cc1
Cc1cc(C(=O)COC(=O)c2cccnc2Cl)c(C)n1-c1c(C)n(C)n(-c2ccccc2)c1=O
CCC(=O)N1c2ccc(S(=O)(=O)N3CCN(c4ccc([N+](=O)[O-])cc4)CC3)cc2CC1C (stereo not drawn)

Potency, active:
CCOc1ccc2c(c1)-c1c(ssc1=S)C(C)(C)N2C(=O)CSC1=NCCS1 16.9 µM
CSc1nc(NCCOCCO)c2sc3nc(-c4ccco4)c4c(c3c2n1)CCC4 7.57 µM
O=C(CSc1ccc2nnc(-c3ccccn3)n2n1)Nc1ccccc1C(F)(F)F 19 µM
COc1cc(NC(=O)c2cccs2)c(OC)cc1NC(=O)CCn1nnc2ccccc21 16.9 µM
O=S(=O)(Nc1cccc2cccnc12)c1ccccc1Br 16.9 µM
CN(C)S(=O)(=O)c1cccc(NC(=O)COc2ccccc2C(=O)Nc2ccccc2)c1 13.5 µM
O=C(Oc1ccc(C(=S)N2CCOCC2)cc1)c1ccccc1F 6.01 µM
O=C(CSc1ccc2nnc(-c3ccccn3)n2n1)Nc1ccccc1 16.9 µM
O=C1C=C(Nc2ccccc2)C(=O)c2ccccc21 6.01 µM
CC(C)c1ccc2oc(-c3ccc(NC(=O)c4ncn[nH]4)cc3)nc2c1 16.9 µM
CC(=O)Oc1cccc2c1C(=O)C1CC=CC(OC(C)=O)C1C2=O (stereo not drawn) 15.1 µM
O=C(N[C@@H]1CC[C@H](CCn2cc(-c3ccccn3)nn2)O[C@@H]1CO)c1ccncc1 19 µM
Cc1cc(NS(=O)(=O)c2ccc(NC(=O)c3cc4c(=O)n5ccccc5nc4s3)cc2)nc(C)n1 8.49 µM
CCOC(=O)c1c(C)oc2c1c(C=NCc1ccccn1)c(O)c1ccccc12 15.1 µM
COc1ccccc1C(CCNCc1ccc(N(C)C)cc1)c1ccc(OC(C)C)cc1 (stereo not drawn) 6.01 µM
CCOC(=O)c1sc(NC(=O)CSc2nc(O)c(Cc3ccccc3)c(=O)[nH]2)nc1C 19 µM
COc1ccc(NC(=O)/C(C#N)=C/c2ccc(-c3ccc(Cl)c(C(=O)O)c3)o2)cc1 19 µM
O=C1/C(=C\c2cccc([N+](=O)[O-])c2O)SC(=S)N1Cc1ccccc1 6.75 µM
O=C(O)CCc1c2ccc(=O)c(O)c-2oc2c(O)c(O)ccc12 1.69 µM
O=C(Oc1ccc(C(=S)N2CCOCC2)cc1Cl)c1ccccc1F 8.49 µM
CN(C)c1ccc(N=c2sc3ccccc3n2C)cc1 7.57 µM
Cc1c(CC(=O)N[C@@H](C)C(=O)O)c(=O)oc2cc3occ(-c4ccccc4)c3cc12 8.49 µM
O=c1cc(CSc2ccc(Cl)cc2)nc(-c2ccccn2)[nH]1 2.13 µM
COc1ccc(NC(=O)CSc2ccc(-c3ccccn3)nn2)cc1OC 3.79 µM
CCN1C(=O)c2cccc3c(S(=O)(=O)N(C(C)=O)c4ccc(OC(C)=O)cc4)ccc1c23 15.1 µM
CCOC(=O)C1CCN(C2=C(NS(=O)(=O)c3ccc(Br)cc3)C(=O)c3ccccc3C2=O)CC1 3.79 µM
N#C/C(=C\c1ccc(-c2ccc(C(=O)O)cc2)o1)C(=O)Nc1ccc(F)cc1 16.9 µM
O=C(O)c1ccc2nc(-c3ccco3)c(-c3ccco3)nc2c1 8.49 µM
O=C(Oc1ccc(C(=S)N2CCOCC2)cc1)c1ccc(F)cc1 7.57 µM
O=[N+]([O-])c1ccccc1/C=C\C=N\N1CCN(c2ccccc2)CC1 9.53 µM
COC(=O)c1cc2c(ccc3ccccc32)oc1=O 7.57 µM
CCCCC(=O)NC(c1ccco1)c1cc(Cl)c2cccnc2c1O (stereo not drawn) 3.38 µM
O=C(Nc1nncs1)c1cc(-c2ccco2)nc2ccccc12 19 µM
OCCN(Cc1cccnc1)Cc1ccccn1 5.36 µM
CCN(CC)c1ccc(NC(=O)c2ccc3c(c2)c(C)c(C)n3C)cc1 13.5 µM
O=c1cc2c(=O)oc3cc(O)c(O)oc3c2c(O)c1O 1.2 µM
Cc1ccc(NC(=O)c2ccc3c(c2)OCO3)cc1S(=O)(=O)N1CCOCC1 9.53 µM
C1=Cc2ccccc2/C1=C\c1cc[cH-]c1.[Fe+2].c1cc[cH-]c1 10.7 µM
CCCCC(Sc1ccc2nnc(-c3ccccn3)n2n1)C(=O)O (stereo not drawn) 16.9 µM
Cc1ccc(NC(=O)CN2C(=O)S/C(=C\c3cc(Cl)c(OCC(=O)O)c(Cl)c3)C2=O)cc1 19 µM
Cc1c(CCC(=O)O)c(=O)oc2c(C)c(OCc3cc4c(cc3Cl)OCO4)ccc12 9.53 µM
O=C(NCCCO)c1ccc2nc(-c3ccco3)c(-c3ccco3)nc2c1 9.53 µM
COc1cc(OC)c(NC(=O)CN(C)S(=O)(=O)c2ccc(-c3ccc(=O)[nH]n3)s2)cc1Cl 4.26 µM
CC(C(=O)O)N1C(=O)/C(=C/C=C/c2ccco2)SC1=S (stereo not drawn) 3.79 µM
Cc1ccc(C)c2c(/C=C/c3ccc(N(C)C)cc3)ccnc12 5.36 µM
O=[N+]([O-])c1ccc([N+](=O)[O-])c(Nc2ccc(N3CCOCC3)cc2)c1 10.7 µM
CN(C)c1ccc(/C=C/c2ccnc3ccc(-c4ccccc4)cc23)cc1 21.3 µM
CC(=O)Oc1ccccc1C(=O)Oc1ccc(/C=N/n2cnnc2)cc1 16.9 µM
CC1CCC2C(=O)N(c3ccc(C(=O)Oc4cccc5cccnc45)cc3)C(=O)C2C1 (stereo not drawn) 8.49 µM
CN(C1=C(N2CCCCC2)C(=O)c2ccccc2C1=O)c1ccccc1 1.2 µM
Cc1nc(S/C(=C\c2ccc(-c3ccc(C(=O)O)c(Cl)c3)o2)C(=O)O)n[nH]1 15.1 µM
C1=Cc2ccccc2/C1=C\c1cc2c3c(c1)CCCN3CCC2 7.57 µM
CCN(Cc1cccc(S(=O)(=O)O)c1)c1ccc(C(=C2C=CC(=[N+](CC)Cc3cccc(S(=O)(=O)O)c3)C=C2)c2ccc(O)cc2S(=O)(=O)O)cc1 6.01 µM
Nc1nccnc1C(=O)OCC(=O)Nc1ccc2[nH]c(=O)[nH]c2c1 13.5 µM
COc1cc(N=c2oc3c(C)ncc(CO)c3cc2C(N)=O)cc(OC)c1OC 6.75 µM
COc1cc(N(C)C)ccc1/C=C1\C=Cc2ccccc21 7.57 µM
CSCc1cc(N(C)c2ccccc2)nc(-c2ccccn2)n1 15.1 µM
O=S(=O)(c1cc(O)ccc1O)c1cccc2c(S(=O)(=O)c3cc(O)ccc3O)cccc12 15.1 µM
O=C(Oc1ccc(C(=S)N2CCOCC2)cc1Br)c1ccccc1F 16.9 µM
